Data: PubChem BioAssay (Tox21)
Results filed as inconclusive are left out. Activity calls are given as the source filed them. Unless noted, calls follow the shape of the dose curve; as a rule, active = well fitted curve in the direction sought with a large enough effect in the repeat runs; inconclusive = weak or mixed curves; inactive = no such curve, though single readings can be large; an effect the other way counts as inactive or inconclusive.

Legend:
[1] = qHTS assay for small molecules that induce genotoxicity in human embryonic kidney cells expressing luciferase-tagged ATAD5 (AID 651632); also: nearly all actives have a fitted effect of over 15% in size
In short: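 Test compounds were delivered by pin tool onto HEK293T reporter cells (2,000/well) expressing ATAD5 fused to luciferase. After 16 hr at 37C, 5% CO2, Amplite was added for 30 min at room temperature and luminescence was measured.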

[2] = qHTS assay for small molecules that induce genotoxicity in human embryonic kidney cells expressing luciferase-tagged ATAD5 - cell viability (AID 651634; calls by dose curve; also: nearly all actives have a fitted effect of over 25% in size)
In short: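 Quantitative high-throughput format. HEK293T cells expressing ATAD5 fused to luciferase were plated at 2,000 cells/well and treated 15.5 hr with compound versus DMSO. Viability was determined by fluorescent live-cell protease substrate, 30 min at 37C.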

[3] = qHTS assay for small molecule disruptors of the mitochondrial membrane potential - cell viability (AID 720634; calls by dose curve;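 also: human HepG2 liver cancer cells; nearly all actives have a fitted effect of over 20% in size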)
In short: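 Same-well counter-screen: following the MMP dye addition, CellTiter-Glo was added to 1 hr compound-treated HepG2 cells and luminescence read after 30 min at room temperature.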

[4] = qHTS assay to test for compound auto fluorescence at 590 nm (red) in HepG2 cells (AID 720674)
In short: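 HepG2 cells, 2,000 per well in MEM with 10% FBS, attached overnight at 37 C, then got 23 nL compound or DMSO. After 1 hr at 37 C, 5% CO2, red fluorescence was read at 540/590 nm against Rose Bengal sodium as reference.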

[5] = qHTS assay to test for compound auto fluorescence at 535 nm (green) in HepG2 cells (AID 720675)
[6] = qHTS assay to test for compound auto fluorescence at 460 nm (blue) in HEK293 cells (AID 720678)
In short: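 HEK293 cells (2,000 per well, medium with 10% dialyzed FBS) attached for 4-5 hr at 37C, then received compound and stood overnight at 37C, 5% CO2. Blue fluorescence was read at Ex/Em 405/460 nm and expressed relative to triamterene.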

[7] = qHTS assay to test for compound auto fluorescence at 590 nm (red) in HEK293 cells (AID 720679)
In short: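 HEK293 cells (2,000/well, medium with 10% dialyzed FBS) attached for 4-5 hr at 37C, received 23 nL compound and were incubated overnight at 37C, 5% CO2. Red fluorescence was then read at 540/590nm Ex/Em, referenced to Rose Bengal sodium.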

[8] = qHTS assay to test for compound auto fluorescence at 535 nm (green) in HEK293 cells (AID 720680)
[9] = qHTS assay to test for compound auto fluorescence at 460 nm (blue) in HEK293 cell free culture (AID 720681)
In short: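 Compounds were added to cell-free DMEM with 10% FBS and fluorescence read directly. The blue channel used 405 nm excitation and 460 nm emission, with triamterene as the reference fluorophore.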

[10] = qHTS assay to test for compound auto fluorescence at 535 nm (green) in HEK293 cell free culture (AID 720682)
In short: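 Intrinsic compound fluorescence is measured in culture medium containing 10% FBS, with excitation at 485 nm and detection at 535 nm, referenced to fluorescein.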

[11] = qHTS assay to test for compound auto fluorescence at 590 nm (red) in HEK293 cell free culture (AID 720683)
In short: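 Cell-free wells of DMEM with 10% FBS received compound, and intrinsic fluorescence was read at excitation/emission 540/590 nm. Values expressed as equivalence to Rose Bengal sodium.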

[12] = qHTS assay to test for compound auto fluorescence at 590 nm (red) in HepG2 cell free culture (AID 720684)
In short: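 Rose Bengal sodium served as the reference for red signal. Test compounds were dispensed into serum-containing MEM (10% FBS) without cells, and plates were read at 540/590 nm.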

[13] = qHTS assay to test for compound auto fluorescence at 460 nm (blue) in HepG2 cell free culture (AID 720685)
In short: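 Cell-free plates of MEM plus 10% FBS received 23 nL compound or DMSO vehicle; blue-channel (405/460 nm) intensity scored against triamterene as reference fluorophore.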

[14] = qHTS assay to test for compound auto fluorescence at 535 nm (green) in HepG2 cell free culture (AID 720686)
[15] = qHTS assay to test for compound auto fluorescence at 460 nm (blue) in HepG2 cells (AID 720687)
In short: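 HepG2 cells in MEM with 10% FBS, attached overnight at 37 C, were exposed to compound or DMSO for 1 hr at 37 C, 5% CO2. Blue fluorescence was read at 405/460 nm, with triamterene as reference fluorophore.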

[16] = qHTS assay for small molecule disruptors of the mitochondrial membrane potential (AID 720635); also: potency is read from the fitted curve at half-maximal effect
In short: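 HepG2 cells exposed to compound 1 hr at 37C, then Mito-MPS dye 30 min. Ratio read of aggregate (540/590 nm) versus monomer (490/535 nm) fluorescence.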

[17] = target: Glucocorticoid receptor (Homo sapiens) (UniProt P04150); test: qHTS assay to identify small molecule agonists of the glucocorticoid receptor (GR) signaling pathway (AID 720691; active = well fitted activation curve with a large enough effect in the signal ratio in the repeat runs, not every such curve was filed as active; the % refers to the signal ratio); conditions: GR-bla HeLa, beta-lactamase reporter ratio, 18 h; activation: at 62.4 µM (top of the series) unless noted
Sequence of Glucocorticoid receptor (Homo sapiens) (P04150 whole entry, looked up): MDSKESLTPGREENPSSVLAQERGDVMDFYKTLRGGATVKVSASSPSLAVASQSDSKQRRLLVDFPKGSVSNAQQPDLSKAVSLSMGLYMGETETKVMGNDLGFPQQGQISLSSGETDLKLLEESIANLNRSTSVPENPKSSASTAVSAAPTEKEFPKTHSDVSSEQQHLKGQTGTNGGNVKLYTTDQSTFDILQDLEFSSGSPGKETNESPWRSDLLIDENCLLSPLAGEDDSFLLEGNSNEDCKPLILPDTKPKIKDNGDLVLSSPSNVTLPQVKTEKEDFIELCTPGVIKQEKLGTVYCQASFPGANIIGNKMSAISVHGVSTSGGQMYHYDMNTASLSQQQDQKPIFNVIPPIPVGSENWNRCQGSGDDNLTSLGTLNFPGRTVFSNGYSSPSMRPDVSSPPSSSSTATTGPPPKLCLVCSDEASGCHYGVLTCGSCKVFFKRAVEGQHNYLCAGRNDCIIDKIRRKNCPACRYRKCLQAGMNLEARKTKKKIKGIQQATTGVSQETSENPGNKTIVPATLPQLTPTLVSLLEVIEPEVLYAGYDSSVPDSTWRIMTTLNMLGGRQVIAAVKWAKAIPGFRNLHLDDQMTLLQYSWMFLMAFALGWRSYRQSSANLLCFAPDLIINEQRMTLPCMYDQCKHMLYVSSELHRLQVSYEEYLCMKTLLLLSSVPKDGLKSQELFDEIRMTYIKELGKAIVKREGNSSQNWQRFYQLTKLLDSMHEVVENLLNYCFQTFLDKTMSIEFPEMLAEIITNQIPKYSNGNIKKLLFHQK
In short: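 A HeLa cervical cancer line expressing GR and a glucocorticoid response element-driven beta-lactamase gene is treated with compounds for 18 h; LiveBLAzer B/G FRET substrate is then applied and fluorescence read.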

[18] = target: Glucocorticoid receptor (Homo sapiens) (UniProt P04150); test: qHTS assay to identify small molecule antagonists of the glucocorticoid receptor (GR) signaling pathway (AID 720692; active = well fitted inhibition curve with a large enough effect in the signal ratio in the repeat runs, not every such curve was filed as active; the % refers to the signal ratio)
In short: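 GRE-bla HeLa line, dex-stimulated (5 nM final). Compound exposure 18 h, 37 C. Beta-lactamase FRET read after 2 h RT substrate.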
% is scaled to controls: 0 for no effect and ±100 for the full control effect.

Brc1c2ccccc2c(Br)c2ccccc12
inactive: activation [1] 1.86% [at 8.08 µM] | activity, negative = cytotoxicity [2] 21.9% [at 8.08 µM] | activity change, negative = cytotoxicity [3] -7.1% [at 8.08 µM] | fluorescence, relative to Rose Bengal [4] 0.105% [at 3.72 µM] | fluorescence, % of fluorescein control [5] 0.0196% [at 3.72 µM] | fluorescence, % of triamterene [6] 0.364% [at 3.72 µM] | fluorescence, % of fluorescent control [7] -0.0447% [at 3.72 µM] | fluorescence, % of fluorescein [8] 0.0022% [at 3.72 µM] | fluorescence, % of fluorescent control [9] 0.357% [at 3.72 µM] | activity change [10] -0.0415% [at 3.72 µM] | fluorescence, % of fluorescent control [11] 0.0422% [at 3.72 µM] | fluorescence, % of Rose Bengal [12] 0.241% [at 3.72 µM] | fluorescence, % of fluorescent control [13] 0.581% [at 3.72 µM] | fluorescence, % of fluorescein control [14] 0.0474% [at 3.72 µM] | fluorescence, % of fluorescent control [15] 1.18% [at 3.72 µM]

COc1cc(Cl)ccc1Oc1ccc(Cl)cc1Cl
inactive: Potency [1] | Potency [2] | Potency [4] | Potency [5] | outcome [6] | Potency [7] | outcome [8] | outcome [9] | Potency [12] | outcome [13] | Potency [14] | outcome [15]
active: Potency [16] 23.6 µM

CC(C)O.CC(C)O.CCOC(=O)/C=C(\C)O.CCOC(=O)/C=C(\C)O.[Ti]
inactive: Potency [2] | Potency [3] | Potency [4] | Potency [5] | outcome [6] | Potency [7] | outcome [8] | outcome [9] | outcome [10] | Potency [11] | Potency [12] | outcome [13] | Potency [14] | outcome [15]

Cc1cccc(C)c1NC(=O)CN(CC(=O)O)CC(=O)O
inactive: Potency [1] | Potency [3] | Potency [16] | Potency [5] | outcome [6] | Potency [7] | outcome [8] | outcome [9] | outcome [10] | Potency [12] | outcome [13] | Potency [14] | outcome [15] | Potency [17] | Potency [18]

O=C(O)c1ccc(-n2nc(-c3ccccc3O)nc2-c2ccccc2O)cc1
inactive: Potency [1] | Potency [3] | Potency [5] | outcome [6] | Potency [7] | outcome [8] | outcome [9] | Potency [11] | Potency [12] | outcome [13] | Potency [14]

COc1cc2c(cc1OC)C(C(C(=O)N(CCc1ccc(OC)c(OC)c1OC)CCc1ccc(OC)c(OC)c1OC)c1ccccc1)=NCC2 (stereo not drawn)
inactive: Potency [1] | Potency [3] | Potency [4] | Potency [5] | outcome [6] | Potency [7] | outcome [8] | outcome [9] | outcome [10] | Potency [11] | Potency [12] | outcome [13] | Potency [14] | outcome [15]

NCCCN1CCOCC1
inactive: Potency [1] | Potency [2] | Potency [3] | Potency [4] | Potency [5] | Potency [7] | outcome [8] | outcome [9] | Potency [11] | Potency [12] | outcome [13] | Potency [14] | outcome [15] | Potency [17] | Potency [18]

C=CC(=O)OCCOCCOC(=O)C=C
inactive: Potency [3] | Potency [16] | Potency [4] | Potency [5] | Potency [7] | outcome [8] | outcome [9] | outcome [10] | Potency [11] | Potency [12] | outcome [13] | Potency [14] | outcome [15]

CN1CCC(N(Cc2cccs2)c2ccccc2)CC1
inactive: Potency [1] | Potency [2] | Potency [3] | Potency [4] | Potency [5] | Potency [7] | outcome [8] | outcome [9] | outcome [10] | Potency [11] | Potency [12] | outcome [13] | Potency [14] | outcome [15] | Potency [17]

O=C(CS)Nc1ccccc1
inactive: Potency [1] | Potency [3] | Potency [4] | Potency [5] | outcome [6] | Potency [7] | outcome [8] | outcome [9] | Potency [11] | Potency [12] | outcome [13] | Potency [14] | outcome [15]
